Results as given in PubChem BioAssay (NCATS).
Results filed as inconclusive are left out. Activity calls are given as the source filed them. Calls come from the whole dose curve; as a rule, active = well fitted inhibition curve with a large enough effect; inconclusive = small, poorly fitted or top-dose-only effect; inactive = flat fitted curve, though single readings scatter.

Experiments:
Experiment in all cases: qHTS profiling for inhibitors of Plasmodium falciparum proliferation (AID 504749); note: nearly all actives have a fitted effect of over 60% in size
Details in all cases: P. falciparum in erythrocytes, SYBR Green DNA, 72 h; series mostly up to 28.7 µM
CP252 = tested on: CP252
Summary of the method: (§1)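 Three-day growth assay of blood-stage parasites in erythrocytes (0.3% parasitemia, 2.5% hematocrit) at 37 C, 5% CO2, quantified by SYBR Green DNA staining after overnight detergent lysis.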

CP256 = tested on: CP256
Summary of the method: as §1

CP260 = tested on: CP260
Summary of the method: as §1

CP262 = tested on: CP262
Summary of the method: as §1

CP265 = tested on: CP265
Summary of the method: as §1

CP266 = tested on: CP266
Summary of the method: as §1

CP268 = tested on: CP268
Summary of the method: as §1

CP269 = tested on: CP269
Summary of the method: as §1

CP286 = tested on: CP286
Summary of the method: as §1

CP291 = tested on: CP291
Summary of the method: as §1

CP297 = tested on: CP297
Summary of the method: as §1

CP305 = tested on: CP305
Summary of the method: as §1

CP315 = tested on: CP315
Summary of the method: as §1

CP325 = tested on: CP325
Summary of the method: as §1

CP329 = tested on: CP329
Summary of the method: as §1

CP335 = tested on: CP335
Summary of the method: as §1

DFO2036 = tested on: DFO2036
Summary of the method: as §1

DIV14 = tested on: DIV14
Summary of the method: as §1

DIV30 = tested on: DIV30
Summary of the method: as §1

Dd2 = tested on: Dd2
Summary of the method: as §1

ECU = tested on: ECU
Summary of the method: as §1

FAB9 = tested on: FAB9
Summary of the method: as §1

GB4 = tested on: GB4
Summary of the method: as §1

HB3 = tested on: HB3
Summary of the method: as §1

JCK = tested on: JCK
Summary of the method: as §1

N140 = tested on: N140
Summary of the method: as §1

P93_24 = tested on: P93_24
Summary of the method: as §1

P94_40 = tested on: P94_40
Summary of the method: as §1

PAD = tested on: PAD
Summary of the method: as §1

PC15 = tested on: PC15
Summary of the method: as §1

PC26 = tested on: PC26
Summary of the method: as §1

PC49 = tested on: PC49
Summary of the method: as §1

SC27B = tested on: SC27B
Summary of the method: as §1

TAB109 = tested on: TAB109
Summary of the method: as §1

TAB113 = tested on: TAB113
Summary of the method: as §1

TAB165 = tested on: TAB165
Summary of the method: as §1

Measured: Potency

CCN(CC)CCO[C@H]1CC[C@@]2(C)C(=CC[C@@H]3[C@H]2CC[C@]2(C)C(=O)CC[C@H]32)C1
inactive: all assays above
